# The supplement of paper PMC8728848
# Only a selection was taken, and the strongest signals are over-represented in it overall.
# Experiments:
# Assay in all cases: glycan array binding signal (z-score within array); higher = stronger binding
# Settings in all cases: glycan notation: IUPAC condensed, linker removed
# [1] = molecular target: GlcNAc(b1-3)Gal(b1-4)GlcNAc(b1-3)Gal(b1-4)GlcNAc(b1-2)[GlcNAc(b1-3)Gal(b1-4)GlcNAc(b1-3)Gal(b1-4)GlcNAc(b1-6)]Man(a1-6)[GlcNAc(b1-3)Gal(b1-4)GlcNAc(b1-3)Gal(b1-4)GlcNAc(b1-2)Man(a1-3)]Man(b1-4)GlcNAc(b1-4)[Fuc(a1-6)]GlcNAc
# Outline: (§1)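 Glycan array data were curated from 3228 arrays in the Consortium for Functional Glycomics database and kept only where the protein sequence was available. Glycan names were converted to IUPAC-condensed notation, and columns mapping to the same glycan were averaged. The binding signal is a within-array Z-score, averaged across arrays of the same protein sequence at different concentrations or buffers and across linkers. Negative Z-scores can be read as non-binding.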
# [2] = molecular target: GlcNAc(b1-3)Gal(b1-4)GlcNAc(b1-3)Gal(b1-4)GlcNAc(b1-3)Gal(b1-4)GlcNAc(b1-3)Gal(b1-4)GlcNAc(b1-2)Man(a1-3)[GlcNAc(b1-3)Gal(b1-4)GlcNAc(b1-3)Gal(b1-4)GlcNAc(b1-3)Gal(b1-4)GlcNAc(b1-3)Gal(b1-4)GlcNAc(b1-2)Man(a1-6)]Man(b1-4)GlcNAc(b1-4)GlcNAc
# Outline: as §1
# [3] = molecular target: GlcNAc(b1-3)Gal(b1-4)GlcNAc(b1-6)[GlcNAc(b1-3)]Gal(b1-4)GlcNAc
# Outline: as §1
# [4] = molecular target: GlcNAc(b1-4)[GlcNAc(b1-6)]GalNAc
# Outline: as §1
# [5] = molecular target: Man(a1-2)Man(a1-2)Man(a1-3)Man
# Outline: as §1
# [6] = molecular target: Man(a1-2)Man(a1-2)Man(a1-6)[Man(a1-3)]Man
# Outline: as §1
# [7] = molecular target: Man(a1-2)Man(a1-3)[Man(a1-2)Man(a1-6)]Man(a1-6)[Man(a1-2)Man(a1-2)Man(a1-3)]Man
# Outline: as §1
# [8] = molecular target: Man(a1-3)[Man(a1-6)]Man(a1-6)[Man(a1-2)Man(a1-3)]Man(b1-4)GlcNAc(b1-4)GlcNAc
# Outline: as §1
# [9] = molecular target: Neu5Ac(a2-3)Gal(b1-3)GlcNAc(b1-4)Gal(b1-4)Glc
# Outline: as §1
# [10] = molecular target: Neu5Ac(a2-3)Gal(b1-3)[Neu5Ac(a2-6)]GalNAc
# Outline: as §1
# [11] = molecular target: Neu5Ac(a2-3)Gal(b1-4)GlcNAc(b1-3)GalNAc
# Outline: as §1
# [12] = molecular target: Neu5Ac(a2-3)Gal(b1-4)GlcNAc6S
# Outline: as §1
# [13] = molecular target: Neu5Ac(a2-3)Gal(b1-4)[Fuc(a1-3)]GlcNAc(b1-3)Gal(b1-4)GlcNAc
# Outline: as §1
# [14] = molecular target: Neu5Ac(a2-3)Gal(b1-4)[Fuc(a1-3)]GlcNAc6S
# Outline: as §1
# [15] = molecular target: Neu5Ac(a2-3)GalNAc(b1-4)GlcNAc
# Outline: as §1
# [16] = molecular target: Neu5Ac(a2-3)[GalNAc(b1-4)]Gal(b1-4)GlcNAc
# Outline: as §1
# [17] = molecular target: Neu5Ac(a2-6)Gal(b1-4)GlcNAc(b1-2)Man
# Outline: as §1
# [18] = molecular target: Neu5Ac(a2-6)Gal(b1-4)GlcNAc(b1-2)Man(a1-3)[GlcNAc(b1-2)Man(a1-6)]Man(b1-4)GlcNAc(b1-4)GlcNAc
# Outline: as §1
# [19] = molecular target: Neu5Ac(a2-6)Gal(b1-4)GlcNAc(b1-2)Man(a1-3)[Man(a1-6)]Man(b1-4)GlcNAc(b1-4)GlcNAc
# Outline: as §1
# [20] = molecular target: Neu5Ac(a2-6)Gal(b1-4)GlcNAc(b1-2)Man(a1-6)Man(b1-4)GlcNAc(b1-4)GlcNAc
# Outline: as §1
# [21] = molecular target: Neu5Ac(a2-6)Gal(b1-4)GlcNAc(b1-2)Man(a1-6)[Man(a1-3)]Man(b1-4)GlcNAc(b1-4)GlcNAc
# Outline: as §1
# [22] = molecular target: Neu5Ac(a2-6)Gal(b1-4)GlcNAc(b1-2)[Neu5Ac(a2-6)Gal(b1-4)GlcNAc(b1-4)]Man(a1-3)[GlcNAc(b1-4)][Neu5Ac(a2-6)Gal(b1-4)GlcNAc(b1-2)[Neu5Ac(a2-6)Gal(b1-4)GlcNAc(b1-6)]Man(a1-6)]Man(b1-4)GlcNAc(b1-4)GlcNAc
# Outline: as §1
# [23] = molecular target: Fuc(a1-2)Gal(b1-3)GlcNAc(b1-3)Gal(b1-4)Glc
# Outline: as §1
# [24] = molecular target: Fuc(a1-2)Gal(b1-3)[Fuc(a1-4)]GlcNAc(b1-3)[Gal(b1-4)GlcNAc(b1-6)]Gal(b1-4)Glc
# Outline: as §1
# [25] = molecular target: Fuc(a1-2)Gal(b1-4)GlcNAc(b1-3)Gal(b1-4)GlcNAc(b1-3)Gal(b1-4)GlcNAc
# Outline: as §1
# [26] = molecular target: Fuc(a1-2)[Gal(a1-3)]Gal(b1-3)GlcNAc(b1-2)Man(a1-3)[Fuc(a1-2)[Gal(a1-3)]Gal(b1-3)GlcNAc(b1-2)Man(a1-6)]Man(b1-4)GlcNAc(b1-4)GlcNAc
# Outline: as §1
# [27] = molecular target: Fuc(a1-2)[Gal(a1-3)]Gal(b1-4)GlcNAc(b1-2)Man(a1-3)[Fuc(a1-2)[Gal(a1-3)]Gal(b1-4)GlcNAc(b1-2)Man(a1-6)]Man(b1-4)GlcNAc(b1-4)GlcNAc
# Outline: as §1
# [28] = molecular target: Fuc(a1-2)[GalNAc(a1-3)]Gal(b1-4)GlcNAc
# Outline: as §1
# [29] = molecular target: Fuc(a1-2)[GalNAc(a1-3)]Gal(b1-4)GlcNAc(b1-2)Man(a1-3)[Fuc(a1-2)[GalNAc(a1-3)]Gal(b1-4)GlcNAc(b1-2)Man(a1-6)]Man(b1-4)GlcNAc(b1-4)GlcNAc
# Outline: as §1
# [30] = molecular target: Fuc(a1-2)[GalNAc(a1-3)]Gal(b1-4)GlcNAc(b1-3)Gal(b1-4)GlcNAc(b1-3)Gal(b1-4)GlcNAc
# Outline: as §1
# [31] = molecular target: Fuc(a1-2)[GalNAc(b1-3)]Gal
# Outline: as §1
# [32] = molecular target: Fuc(a1-3)[Gal(b1-4)]GlcNAc6S
# Outline: as §1
# [33] = molecular target: Gal(a1-3)Gal(b1-4)GlcNAc(b1-3)GalNAc
# Outline: as §1
# [34] = molecular target: Gal(a1-3)[Gal(a1-4)]Gal(b1-4)GlcNAc
# Outline: as §1
# [35] = molecular target: Gal(a1-4)Gal(b1-3)GlcNAc(b1-2)Man(a1-3)[Gal(a1-4)Gal(b1-3)GlcNAc(b1-2)Man(a1-6)]Man(b1-4)GlcNAc(b1-4)GlcNAc
# Outline: as §1
# [36] = molecular target: Gal(b1-3)Gal(b1-4)GlcNAc(b1-2)Man(a1-3)[Gal(b1-3)Gal(b1-4)GlcNAc(b1-2)Man(a1-6)]Man(b1-4)GlcNAc(b1-4)GlcNAc
# Outline: as §1
# [37] = molecular target: Gal(b1-3)GalNAc(a1-3)[Fuc(a1-2)]Gal(b1-4)GlcNAc
# Outline: as §1
# [38] = molecular target: Gal(b1-3)[Neu5Ac(b2-6)]GalNAc
# Outline: as §1
# [39] = molecular target: Gal(b1-4)GlcNAc(b1-2)[Gal(b1-4)GlcNAc(b1-4)]Man(a1-3)[Gal(b1-4)GlcNAc(b1-2)[Gal(b1-4)GlcNAc(b1-6)]Man(a1-6)]Man(b1-4)GlcNAc(b1-4)GlcNAc
# Outline: as §1
# [40] = molecular target: Gal(b1-4)GlcNAc(b1-3)Gal(b1-3)GlcNAc
# Outline: as §1
# [41] = molecular target: Gal(b1-4)GlcNAc(b1-3)Gal(b1-4)GlcNAc(b1-3)Gal(b1-4)GlcNAc
# Outline: as §1
# [42] = molecular target: Gal(b1-4)GlcNAc(b1-3)[GlcNAc(b1-6)]Gal(b1-4)GlcNAc
# Outline: as §1
# [43] = molecular target: Gal3S(b1-4)[Fuc(a1-3)]Glc
# Outline: as §1
# [44] = molecular target: Gal6S(b1-4)Glc
# Outline: as §1
# [45] = molecular target: GalNAc(b1-3)Gal(a1-6)Gal(b1-4)Glc
# Outline: as §1
# [46] = molecular target: GlcNAc(a1-6)Gal(b1-4)GlcNAc
# Outline: as §1
# [47] = molecular target: GlcNAc(b1-4)GlcNAc(b1-4)GlcNAc(b1-4)GlcNAc(b1-4)GlcNAc
# Outline: as §1
# [48] = molecular target: GlcNAc(b1-6)Gal(b1-4)GlcNAc
# Outline: as §1
# [49] = molecular target: GlcNAc(b1-6)GalNAc
# Outline: as §1
# [50] = molecular target: Kdn(a2-3)Gal(b1-4)Glc
# Outline: as §1
# [51] = molecular target: Kdn(a2-3)Gal(b1-4)GlcNAc
# Outline: as §1
# [52] = molecular target: Man(a1-2)Man(a1-6)[Man(a1-3)]Man(a1-6)[Man(a1-2)Man(a1-2)Man(a1-3)]Man
# Outline: as §1
binder,measurement,setting,value
GS7807P-bth-537-23-537 (Bacteroides thetaiotaomicron) (protein) NYENINSNPYEAPDLSADGYALGSAMNNLAGCVVSPDVNTAQFTDCLLGGPLGGYFADSNAGFTETISNFNPKDDWSRVFLKSDKIIPTLYSNLTQVKLVSQNTNDPVPYAIAQVIKVAAMHRVTDAFGPIPYSQIGANGEIATPYDSQEVTYNTFFDELNAAIATLNENSNEQLVPTADYIYKGDVKKWIRFANSLKLRLAIRIAYANPVKAQQMAEEAVNPANGGVIESNADNATWNYFETSQNPIYVATRYNQVQTSDHGGVPCLTGGDTHAAADIICYMNGYKDNRREKFFTKSEWAGQDYVGMRRGIVIPELKTTGHKYSGVNIAPTSPLYWMNAAEVAFLRAEGQAVFNFSMGGTAESFYNQGIRLSFEQWGADGVEDYLKDDVNKPTAYTDPAGTNTYQNALSNITIKWNDSADKEEKQERIIVQKWIANWQLGNEAWADFRRTGYPKLIPVKENKSGGVVDSEKGARRMPYPLDEFVSNKANVEYAIANYLHGADNMATDVWWASKK,glycan array binding signal (z-score),[1],19.1
same,glycan array binding signal (z-score),[2],0.265
same,glycan array binding signal (z-score),[3],-0.326
same,glycan array binding signal (z-score),[4],-0.32
same,glycan array binding signal (z-score),[5],-0.398
same,glycan array binding signal (z-score),[6],-0.343
same,glycan array binding signal (z-score),[7],-0.267
same,glycan array binding signal (z-score),[8],2
same,glycan array binding signal (z-score),[9],-0.398
same,glycan array binding signal (z-score),[10],-0.387
same,glycan array binding signal (z-score),[11],-0.371
same,glycan array binding signal (z-score),[12],-0.377
same,glycan array binding signal (z-score),[13],0.04
same,glycan array binding signal (z-score),[14],-0.338
same,glycan array binding signal (z-score),[15],-0.329
same,glycan array binding signal (z-score),[16],-0.363
same,glycan array binding signal (z-score),[17],-0.32
same,glycan array binding signal (z-score),[18],-0.356
same,glycan array binding signal (z-score),[19],1.81
same,glycan array binding signal (z-score),[20],0.297
same,glycan array binding signal (z-score),[21],5.2
same,glycan array binding signal (z-score),[22],-0.083
"Gal 3 (Homo sapiens), P17931 (protein) MADNFSLHDALSGSGNPNPQGWPGAWGNQPAGAGGYPGASYPGAYPGQAPPGAYPGQAPPGAYHGAPGAYPGAPAPGVYPGPPSGPGAYPSSGQPSAPGAYPATGPYGAPAGPLIVPYNLPLPGGVVPRMLITILGTVKPNANILDFQRGNDVAFHFNPRFNENNRRVIVCNTKLDNNWGREERQSVFPFESGKPFKIQVLVEPDHFKVAVNDAHLLQYNHRVKKLNEISKLGISGDIDLTSASYTMI",glycan array binding signal (z-score),[23],1.9
same,glycan array binding signal (z-score),[24],-0.331
same,glycan array binding signal (z-score),[25],3.62
same,glycan array binding signal (z-score),[26],3.84
same,glycan array binding signal (z-score),[27],5.09
same,glycan array binding signal (z-score),[28],2.16
same,glycan array binding signal (z-score),[29],4.33
same,glycan array binding signal (z-score),[30],4.1
same,glycan array binding signal (z-score),[31],-0.382
same,glycan array binding signal (z-score),[32],-0.391
same,glycan array binding signal (z-score),[33],0.949
same,glycan array binding signal (z-score),[34],-0.388
same,glycan array binding signal (z-score),[35],-0.389
same,glycan array binding signal (z-score),[36],4.28
same,glycan array binding signal (z-score),[37],2.57
same,glycan array binding signal (z-score),[38],-0.386
same,glycan array binding signal (z-score),[39],2.3
same,glycan array binding signal (z-score),[40],2.35
same,glycan array binding signal (z-score),[41],4.37
same,glycan array binding signal (z-score),[42],-0.307
same,glycan array binding signal (z-score),[43],-0.39
same,glycan array binding signal (z-score),[44],-0.376
same,glycan array binding signal (z-score),[45],-0.388
same,glycan array binding signal (z-score),[46],-0.392
same,glycan array binding signal (z-score),[47],-0.379
same,glycan array binding signal (z-score),[48],-0.389
same,glycan array binding signal (z-score),[49],-0.391
same,glycan array binding signal (z-score),[50],-0.391
same,glycan array binding signal (z-score),[51],-0.386
same,glycan array binding signal (z-score),[52],-0.379
